Screening results (PubChem)
Shown are actives, neighbours in structure and some others; about 9.4% of the full set was active somewhere.
Rab9 prom act – activators of Rab9 promoter | Huh7 Rab9 promoter-luciferase reporter, luminescence, 24 h | Potency, µM (series often up to 9.22 µM), without a hit: at the top dose activation, negative = inhibition, hits mostly activators | 2.8% of 320,000 active; also: % of control where 0% means no effect; nearly all actives have a fitted effect of over 60% in size
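Huh7 cells stably carrying a Rab9 promoter-luciferase reporter, 1500 cells per well in OP-MEM I with 10% FBS, treated with compound 24 hours at 37C. Luciferase activity read by luminescence after 10 minutes with Amplite reagent.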
SMN2 splice up – SMN2 splice variant enhancement. HEK293 SMN2-luciferase splicing reporter, luminescence, 30-36 h. Potency, µM (top dose mostly 46.1 µM), without a hit: at the highest dose activity change, positive = activation, actives largely listed as activators. 2.8% of 210,000 active. AID 1458; also: % of control where 0% means no effect; nearly all actives have a fitted effect of over 55% in size
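HEK293 cells carry an SMN2 […]–luciferase reporter in which exon 7 inclusion puts luciferase in frame. Cells were plated 10-12 h before compound addition, then incubated 30-36 h at 37C. ONE-Glo luminescence was read; sodium butyrate at 4.5 mM final served as control.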
NPC1 prom act – activates the NPC1 promoter; Huh7 NPC1 promoter luciferase reporter, 24 h; Potency, µM (series often up to 9.22 µM), without a hit: top-dose activation, usual class: activators; 2.4% of 320,000 active; also: % of control where 0% means no effect; nearly all actives have a fitted effect of over 60% in size
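Stable NPC1-promoter luciferase Huh7 line; cpd (DMSO) 24 h, 37 °C, 5% CO2; Amplite luciferase reagent 10 min RT; luminescence readout. qHTS format.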
ELG1 DNA repair – ELG1-dependent DNA repair inhibition; HEK293T ELG1-luciferase reporter, luminescence, 16 h; DNA damage induced by 5-fluorouridine; Potency, µM (series often up to 46.1 µM), inactives show top-dose activity change, negative = inhibition, hits mostly inhibitors; 2.3% of 330,000 active; AID 504467; also: % is scaled to controls: 0 for no effect and ±100 for the full control effect; nearly all actives have a fitted effect of over 55% in size
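Luminescence from the luciferase reporter, measured 30 min after ONE-Glo reagent at room temperature, was the read-out. Beforehand, 2,000 cells per well were exposed for 16 hr at 37 °C to 5-fluorouridine together with compound or vehicle.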
ELG1 genotoxic – genotoxicity induction in ELG1-luciferase HEK293T cells. HEK293T ELG1-luciferase reporter, luminescence, 16 h. Potency, µM (series often up to 46 µM), for inactives: at the top dose activity change, positive = activation, most hits filed as activators. 1.3% of 330,000 active. AID 504466; also: % of control where 0% means no effect; nearly all actives have a fitted effect of over 60% in size
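Luminescence read-out: rising ELG1-luciferase signal, reflecting elevated ELG1 protein under genetic stress, flags genotoxic compounds. Cells were treated for 16 hr at 37 °C before ONE-Glo detection.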
FLuc modulator – firefly luciferase modulation, counter-screen for miR-21 project; P08659; purified FLuc, Km substrates, luminescence inhibition; AID 588342; 6.9% of 360,000 active; Potency, µM (doses to about 57.5 µM), for inactives: top-dose activity change, negative = inhibition, most hits filed as inhibitors;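 also: plate controls were vehicle for no effect and reference inhibitor for full effect; nearly all actives have a fitted effect of over 55% in size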
Target sequence (P08659 whole entry, looked up): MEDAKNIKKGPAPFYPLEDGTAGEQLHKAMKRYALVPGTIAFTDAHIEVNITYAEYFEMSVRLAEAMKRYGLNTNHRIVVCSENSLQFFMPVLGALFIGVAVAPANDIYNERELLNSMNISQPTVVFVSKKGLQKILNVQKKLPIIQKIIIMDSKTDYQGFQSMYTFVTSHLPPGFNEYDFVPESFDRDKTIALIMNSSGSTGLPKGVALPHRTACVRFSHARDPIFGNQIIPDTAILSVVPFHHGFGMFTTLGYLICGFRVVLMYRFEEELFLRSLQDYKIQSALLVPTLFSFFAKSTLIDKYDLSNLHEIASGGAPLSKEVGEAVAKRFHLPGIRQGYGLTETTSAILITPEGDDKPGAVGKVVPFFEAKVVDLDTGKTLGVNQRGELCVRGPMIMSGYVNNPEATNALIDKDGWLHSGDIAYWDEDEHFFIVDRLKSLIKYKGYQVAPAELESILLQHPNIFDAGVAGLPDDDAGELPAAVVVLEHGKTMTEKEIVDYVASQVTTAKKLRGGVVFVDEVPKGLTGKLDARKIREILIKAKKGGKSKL
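Purified P. pyralis luciferase, 10 nM final, with Km-level 10 uM D-luciferin and 10 uM ATP in 50 mM Tris acetate pH 7.5, 10 mM Mg acetate, 0.01% Tween-20, 0.05% BSA; 6-point qHTS titration about 60 µM downward; luminescence read.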
Starred values were filed as active, the others as inactive; ? = inconclusive; nt = not tested or not shown; [ ] = another dose, or the depositor's remark. Calls follow the shape of the dose curve; as a rule, active = well fitted curve in the direction sought with a large enough effect; inconclusive = small, poorly fitted or top-dose-only effect, or another doubt; inactive = no such curve, though single readings can be large; an effect the other way counts as inactive or inconclusive. Potency is read from the fitted curve at half-maximal effect.

SMILES	Rab9 prom act	SMN2 splice up	NPC1 prom act	ELG1 DNA repair	ELG1 genotoxic	FLuc modulator
C=CCNc1nc(-c2ccc(OC)cc2OC)cs1	3.2µM*	?	2.8µM*	?	?	12µM*
O=C(O)/C=C/C(=O)Nc1cccc2cccnc12	11%	nt	2%	24%	6%	?
COc1ccccc1Nc1nc2ccccc2[nH]1	?	6%	?	?	11%	9.5µM*
O=S(=O)(c1ccc(-c2csc(-c3cccnc3)n2)cc1)N1CCCC1	-5%	0%	-3%	-27%	-12%	?
CCc1ccc(NC(=O)CSc2nc3c(c(=O)[nH]2)CN(Cc2ccc(C)cc2)CC3)cc1	nt	nt	nt	nt	nt	2%
COc1cccc(CNc2ncc(Br)cc2Br)c1O	?	18%	?	?	14%	27µM*
COc1cccc2sc3ccc(C#CC4(N)CCCCC4)cc3c(=O)c12	21%	nt	24%	?	11%	19µM*
O=C(NC(=S)NCC1COc2ccccc2O1)c1ccccc1 (centres undefined)	0%	-33%	0%	-6%	0%	?
Oc1ccc(Cl)cc1/C=C/c1ccc2cccc(O)c2n1	-15%	8%	-21%	-3%	?	21µM*
Cc1ccccc1Cn1cc(CCC(=O)NC(C)c2ccccc2)c2ccccc21 (centres undefined)	nt	nt	nt	nt	nt	6%
COc1ccc(Cn2c(SCC(=O)N3CCN(c4ccc(F)cc4)CC3)nc3ccccc32)cc1	nt	-9%	nt	nt	nt	1%
S=c1[nH]nc(CSCCOc2ccc(Cl)cc2Cl)o1	2%	nt	14%	-9%	5%	21µM*
CCCCc1nc2c(c3c1C[C@H](C)OC3)CN(C(=O)N[C@H](C(=O)OC)C(C)C)CC2	nt	-8%[9.22 µM]	nt	nt	nt	nt
COc1ccc(C(=O)CC(=O)c2ccccc2O)cc1	25%	nt	?	?	?	12µM*
COc1ccc(NC(=O)C=C(C)C)cc1Cl	nt	11µM*	nt	nt	nt	12µM*
COc1ccc(NS(=O)(=O)c2cc3c(cc2C)N(C(C)=O)CCO3)cc1OC	4%	nt	1%	13%	9%	-1%
Nc1ccc(C(=O)N/N=C/c2sc(N3CCOCC3)nc2-c2ccccc2)cc1	-1%	?	0%	?	5%	?
Cc1cc(C(N)=O)c2ccccc2n1	6%	2%	0%	-13%	0%	2%
COC(=O)c1sccc1NC(=O)C1C2C=CC(C2)C1C(=O)O (centres undefined)	-1%	-29%	-2%	12%	2%	12%
O=C(NCCc1ccccc1)C(=O)NCC1CCCN1S(=O)(=O)c1ccccc1 (centres undefined)	-6%	nt	-21%	?	-24%	-1%
COc1ccccc1-n1cnc2cc(C(=O)NCc3ccco3)ccc21	1%	16%	-1%	0%	16%	-17%
Cc1cc(C)n2nc(SCc3nnc(SCc4ccccc4Cl)s3)nc2n1	-4%	-56%	-3%	15%	-1%	17µM*
COc1ccc(C(=O)Nc2ccccc2C(=O)NCc2ccco2)cc1OC	9%	19%	1%	15µM*	-5%	-14%
CCN(CC)c1ccc(/C=C(\C#N)C(N)=S)cc1	1%	nt	-1%	13%	8%	21µM*
O=C(Nc1ccccc1N1CCOCC1)c1ccc(Br)o1	0%	-2%	-2%	?	-2%	-13%
SMILES	Rab9 prom act	SMN2 splice up	NPC1 prom act	ELG1 DNA repair	ELG1 genotoxic	FLuc modulator
COc1ccc(Cc2nc3ccc(C(=O)N4CCCN(C=O)CC4)cc3o2)cc1	1%	nt	0%	-6%	-4%	-9%
Cc1cc(NC(=O)CSc2nc3c(sc4ccccc43)c(=O)n2CCCN2CCOCC2)n[nH]1	-20%	35µM*	5%	?	7%	3%
O=C(N/N=C/c1ccccc1)c1n[nH]c2c1CCCC2	0.35µM*	5µM*	0.56µM*	?	?	3µM*
C=C(C#N)C(=O)OCC	nt	-9%	nt	nt	nt	nt
COc1cc2cc(C(=O)Nc3ccccc3)c(N)nc2cc1OC	-1%	-7%	2%	-13%	0%	12µM*
COc1n[nH]c(C(=O)Nc2nc3ccccc3s2)c1[N+](=O)[O-]	?	11µM*	?	?	16µM*	15µM*
CC1(C)CNC(=O)c2sc(N3CCCCC3)nc2C1	22%	23%	13%	?	?	15µM*
Cc1ccc(NC(=O)NC2CCCCCCC2)cc1C	3.5µM*	nt	4µM*	?	?	7.6µM*
O=C(NCC1CCCO1)c1cc([N+](=O)[O-])ccc1N1CCC(Cc2ccccc2)CC1 (centres undefined)	-3%	nt	-7%	23µM*	-9%	-2%
C/C(N)=C(/C#N)C(=O)CSc1nc2ccccc2c(=O)n1-c1ccccc1C	5%	-57%	-2%	-16%	6%	5%
O=C1CCCc2c1sc1nc3n(c(=O)c21)CCCCC3	25%	28%	?	?	?	-20%
O=C(O)CCN1CCN(S(=O)(=O)c2ccc3ccccc3c2)CC1	10%	nt	1%	-1%	1%	-1%
Brc1cccc(-c2nnc(SCc3nc4ccccc4[nH]3)o2)c1	10%	1%	-4%	-3%	-5%	-10%
OC[C@H]1O[C@@H](n2cnc3c(N[C@H]4C[C@H]5CC[C@@H]4C5)ncnc32)[C@H](O)[C@@H]1O	nt	0%	nt	nt	nt	nt
CC(C)c1ccc(NC(=O)CCNS(=O)(=O)c2ccc3c(c2)oc(=O)n3C)cc1	nt	2%	nt	nt	nt	-1%
Cc1cc(Cl)ccc1NC(=O)C1CCN(c2nnc(-n3c(C)ccc3C)s2)CC1	nt	-12%	nt	nt	nt	3%
CCCCOC(=O)c1ccc(NC(=O)c2ocnc2C)cc1	21%	-8%	19%	29%	5%	17µM*
COc1ccc(Nc2nccc(-c3cccc(N)c3)n2)cc1	?	nt	1.8µM*	?	0%	2.7µM*
CC(C)(C)C(=O)N1CCN(c2ccc(NC(=O)c3ccc([N+](=O)[O-])o3)cc2)CC1	1%	nt	-5%	?	-9%	-2%
Cc1c(C)n(C)c2ccc(C(=O)NCCCN3CCCC3)cc12	-9%	nt	-1%	?	6%	0%
CCOC(=O)c1c(C)c(-c2ccccc2)n(CC(=O)Nc2ccc(OCC)cc2)c1C	nt	-5%	nt	nt	nt	2%
CCOC(=O)Cc1csc(N/N=C/c2ccc(C(F)(F)F)cc2)n1	2%	-22%	-5%	?	3%	1%
CN(Cc1ccc(OC(F)F)cc1)C(=O)/C=C/c1ccc(S(=O)(=O)N2CCOCC2)cc1	nt	nt	nt	16µM*	-5%	nt
O=c1[nH]c2ccccc2nc1/C=C/c1ccc(Cl)cc1	0.89µM*	nt	3.2µM*	?	9.2µM*	?
Cc1ccc(CNc2ccc3cc(S(=O)(=O)N4CCCCC4)ccc3n2)cc1	nt	nt	nt	nt	nt	-2%
Cc1ccc(C(=O)CNc2ccc(C)c(Cl)c2)cc1	10%	2%	13%	?	?	?
